Drawing on PubChem BioAssay (NCI), this text covers growth for 15 compounds.

Among the test systems are HCT-15 colon; HT29 colon; SNB-75 CNS; SNB-19 CNS; PC-3 prostate; SK-MEL-5 melanoma; UACC-62 melanoma; LOX IMVI melanoma; SK-MEL-28 melanoma; U251 CNS.
Test in all cases: NCI-60 one-dose screen, 48 h (100 = growth as untreated, 0 = no growth, -100 = all killed)
What all share (settings): 10 µM unless noted

SMILES strings stand for the structures. The panel holds about 83,000 compounds, 20% with a hit somewhere; the sample as a whole holds those more often.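 Percent growth is the endpoint: 0 to 100 indicates growth inhibition (40 means 60% inhibition), 0 means no net growth, and negative values indicate cell death.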 A number with no mark means an inactive call. Active and inactive are the calls of the source. The calls were made as follows: active = growth percent below 10; inactive = the rest.

In the case of `CC(NNC(=S)N1CCCCCC1)c1ccc2ccccc2n1` (stereo not given), the growth with HCT-15 colon is 30.8%; with HT29 colon, 35.9%; in the experiment on SNB-75 CNS, 71.4%; in the experiment on SNB-19 CNS, 44.1%; in the experiment with PC-3 prostate it was 34.6%; in the experiment on SK-MEL-5 melanoma, 30.9%. The growth in the experiment with UACC-62 melanoma was 11.3%; in the experiment with LOX IMVI melanoma, 29.6%; with SK-MEL-28 melanoma, 54.7%.

For the compound `CC1Cc2ccccc2N1C(=O)c1ccc(C(=O)c2ccccc2)cc1` (stereo not given), the growth is 86% in the experiment on HCT-15 colon; 89.4% with HT29 colon; 94.3% in the experiment with SNB-75 CNS; 90.5% in the experiment with SNB-19 CNS; 63.5% in the experiment with U251 CNS; 74.2% in the experiment with SK-MEL-5 melanoma. The growth was 73.6% with UACC-62 melanoma, 83% with LOX IMVI melanoma and 99.5% in the experiment on SK-MEL-28 melanoma.

Take `Cc1sc2nc3c4ccccc4c(NCCCN(C)C)nn3c(=O)c2c1C`: the growth in the experiment with HCT-15 colon is 17.1%; in the experiment with HT29 colon it was -17.8% (active); in the experiment on SNB-75 CNS, 54.3%; in the experiment on SNB-19 CNS it was 81.6%; in the experiment on PC-3 prostate it was 50.9%; with SK-MEL-5 melanoma, 9.72% (active). Also, the growth with UACC-62 melanoma was 44.3%; in the experiment with LOX IMVI melanoma, -39% (active); in the experiment with SK-MEL-28 melanoma, -87.5% (active).

As to `CSc1nc(-c2ccc(O)cc2O)c2c(=O)[nH]c(Nc3ccc(S(=O)(=O)Nc4nc(C)cc(C)n4)cc3)nc2n1`, the growth with HCT-15 colon is 104%; in the experiment on HT29 colon it was 113%; with SNB-75 CNS, 73.1%; in the experiment with SNB-19 CNS, 96.1%; in the experiment with U251 CNS, 100%; in the experiment on SK-MEL-5 melanoma, 109%. Besides, the values for the growth in the experiment on UACC-62 melanoma, in the experiment with LOX IMVI melanoma and in the experiment on SK-MEL-28 melanoma were 92.7%, 99% and 97.8%, respectively.

Turning to `COc1cc(/C(Cl)=C/C=C/C(=O)c2c(C)[n+]([O-])c3ccc(Cl)cc3[n+]2[O-])cc(OC)c1OC`, the growth with HCT-15 colon was 11.5%; in the experiment on HT29 colon it was 14.1%; in the experiment with SNB-75 CNS it was 19.8%; with SNB-19 CNS, 51.2%; in the experiment with PC-3 prostate it was 40%; in the experiment with SK-MEL-5 melanoma it was 14.2%. For the same compound, the growth is 21.2% in the experiment on UACC-62 melanoma, -18.3% (active) in the experiment on LOX IMVI melanoma and 33.5% in the experiment with SK-MEL-28 melanoma.

As for `COC(=O)c1c(NC(=O)CSc2nnnn2-c2ccc(OC)cc2)sc(C)c1C`, the growth was 101% with HCT-15 colon; 107% in the experiment with HT29 colon; 79.4% in the experiment on SNB-75 CNS; 102% with SNB-19 CNS; 99.6% in the experiment with U251 CNS; 115% in the experiment with SK-MEL-5 melanoma. Moreover, the growth in the experiment on UACC-62 melanoma is 74.8%; with LOX IMVI melanoma, 91.2%; with SK-MEL-28 melanoma, 108%.

As to `O=C(CNC(=O)c1cccc2ccccc12)Nc1ccccc1Oc1ccc(O)cc1`, the growth in the experiment on HCT-15 colon is 27.4% [5 µM]; in the experiment with HT29 colon it was 4.1% [5 µM] (active); in the experiment on SNB-75 CNS it was 19.7% [5 µM]; with SNB-19 CNS, 51.9% [5 µM]; in the experiment with U251 CNS, 20.8% [5 µM]; in the experiment on SK-MEL-5 melanoma it was 27.7% [5 µM]. In addition, the growth is 55% [5 µM] in the experiment with UACC-62 melanoma, 40.9% [5 µM] in the experiment on LOX IMVI melanoma and 59.9% [5 µM] in the experiment on SK-MEL-28 melanoma.

On to `COc1ccc(/C=C/C(=O)c2cccc(NS(C)(=O)=O)c2)cc1`, for which the growth with HCT-15 colon is 67.5%; in the experiment on HT29 colon, 49.1%; in the experiment on SNB-75 CNS, 68.6%; with SNB-19 CNS it was 87.9%; in the experiment with U251 CNS it was 37.6%; in the experiment with SK-MEL-5 melanoma it was 90.4%. The growth is 76% in the experiment with UACC-62 melanoma, 75% in the experiment on LOX IMVI melanoma and 110% in the experiment with SK-MEL-28 melanoma.

Regarding `CCN1CC2=C(Nc3nc(SC)[nH]c(=O)c3C2c2cc(OC)c(OC)c(OC)c2)/C(=C/c2cc(OC)c(OC)c(OC)c2)C1` (stereo not given), the growth with HCT-15 colon is 104%; with HT29 colon it was 99.1%; with SNB-75 CNS, 92.2%; with SNB-19 CNS it was 91.6%; with U251 CNS, 83.8%; in the experiment with SK-MEL-5 melanoma, 88.6%. Also, the growth in the experiment on UACC-62 melanoma is 90.1%; in the experiment with LOX IMVI melanoma it was 91.1%; with SK-MEL-28 melanoma it was 104%.

With `COc1ccc2[nH]c(=O)c(CNc3ccc(Nc4nccc(-c5ccc(Cl)cc5)n4)cc3)cc2c1`, the growth with HCT-15 colon is 74.3%; in the experiment on HT29 colon, 76%; in the experiment on SNB-75 CNS it was 106%; in the experiment on SNB-19 CNS, 95.4%; in the experiment with PC-3 prostate, 71.4%; in the experiment with SK-MEL-5 melanoma, 95.6%. For the same compound, the growth in the experiment on UACC-62 melanoma is 96.7%; in the experiment on LOX IMVI melanoma it was 97.1%; with SK-MEL-28 melanoma, 112%.

Take `COc1ccc2cc(-c3nc4ccccc4[nH]3)c(=O)oc2c1`: the growth was 94.2% in the experiment on HCT-15 colon; 114% with HT29 colon; 126% in the experiment on SNB-75 CNS; 98.3% with SNB-19 CNS; 93.5% with U251 CNS; 87.5% in the experiment with PC-3 prostate. Moreover, the growth is 83.6% in the experiment with UACC-62 melanoma, 80.4% in the experiment on LOX IMVI melanoma and 103% in the experiment on SK-MEL-28 melanoma.

With `COc1cccc(/C=N\NC(=O)c2ccncc2)c1O`, the growth in the experiment with HCT-15 colon was 23.9%; in the experiment on HT29 colon it was 67.6%; in the experiment with SNB-75 CNS, 57.1%; in the experiment with SNB-19 CNS, 52.6%; with PC-3 prostate it was 47.1%; in the experiment with SK-MEL-5 melanoma, 58.8%. The growth with UACC-62 melanoma is 41.2%; in the experiment on LOX IMVI melanoma, 15.2%; with SK-MEL-28 melanoma it was 69.6%.

As for `Oc1ccccc1/C=N/N1CCCCCC1`, the growth with HCT-15 colon was 93.7%; in the experiment with HT29 colon it was 97.6%; in the experiment on SNB-75 CNS it was 80.3%; in the experiment with SNB-19 CNS, 97.1%; in the experiment on U251 CNS, 120%; in the experiment on SK-MEL-5 melanoma, 94.2%. Further, the growth was 85.9% in the experiment on UACC-62 melanoma, 96% with LOX IMVI melanoma and 109% in the experiment with SK-MEL-28 melanoma.

Consider `CCNCCCn1c2c(c3ccc(F)cc3c1=O)C(=O)c1cc(OC)cnc1-2`, for which the growth is 2.25% (active) with HCT-15 colon; -14.9% (active) in the experiment with HT29 colon; -18.2% (active) with SNB-75 CNS; 12.1% in the experiment on SNB-19 CNS; -25.8% (active) with U251 CNS; -99.1% (active) in the experiment on SK-MEL-5 melanoma. Also, the growth in the experiment on UACC-62 melanoma was -34.5% (active); in the experiment with LOX IMVI melanoma it was -64.9% (active); with SK-MEL-28 melanoma it was 8.91% (active).

As to `O=CNc1ccc2c(c1)Cc1cc([N+](=O)[O-])ccc1-2`, the growth in the experiment with HCT-15 colon was 27%; with HT29 colon, 37.5%; in the experiment on SNB-75 CNS, 15.6%; with SNB-19 CNS, 36.2%; with U251 CNS, 16.4%; with SK-MEL-5 melanoma, 18.8%. In addition, the growth was 29.6% in the experiment with UACC-62 melanoma, 40.8% in the experiment on LOX IMVI melanoma and 57% in the experiment with SK-MEL-28 melanoma.
